Records with an inconclusive call do not appear. Where a call stands in place of a potency, no number is given. Unmarked numbers belong to inactive results. The source made the active and inactive calls. Calls come from the whole dose curve; as a rule, active = well fitted cell-killing curve with a large enough effect in the repeat runs; inconclusive = weak or mixed curves, or effect the other way; inactive = flat fitted curve, though single readings scatter.
Assay: cAMP Responsive Elements (CRE) small molecule agonists, cell-based qHTS assay: qHTS cell viability counter screen (AID 2060914); note: nearly all actives have a fitted effect of over 50% in size
Details: CRE-bla HEK293T viability, CellTiter-Glo luminescence, 5 h; series mostly up to 92.4 µM
Excerpt: National Center for Advancing Translational Sciences [NCATS]
Division of Preclinical Innovation [DPI]
U.S. Environmental Protection Agency [EPA]
National Institutes of Environmental Health Sciences [NIEHS]
National Toxicology Program [NTP]
U.S. Food and Drug Administration [FDA]
CREB (cyclic-AMP Responsive Element Binding Protein) is a cellular transcription factor. It binds to certain DNA sequences called cAMP Responsive Elements (CRE) and regulates the transcription of the genes. […] This cell line can be used to find agonists/antagonists of the cyclic AMP signaling pathway. The activation of the report gene under culture conditions can be detected by fluorescence intensity. This cell line has been used to screen the Tox21 10K compound library to identify agonists that induce oxidative stress. The cytotoxicity of the Tox21 compound library against the CRE-bla cell line was tested in parallel by measuring the cell viability using CellTiter-Glo assay (Promega, Madison, WI) in the same wells.
Tox21 Assay Protocol Summary:
CRE-bla Hek 293T cells were suspended in assay medium (DMEM containing 10% dialyzed FBS, 0.1 mM NEAA, 1 mM sodium pyruvate and 25 mM HEPES) and dispensed at 2,000 cells/5 uL /well into 1536-well black wall/clear bottom plates using a Multidrop Combi (ThermoFisher Scientific, Waltham, MA) dispenser. After the assay plates were incubated at 37 C/5% CO2 for 18 hrs, 23 nL of compounds dissolved in DMSO, positive controls or DMSO only was transferred to the assay plate by a pintool workstation (Kalypsys, San Diego, CA). After the plates were incubated at 37 C/5% CO2 for 3 hrs, 1 uL of LiveBLAzer B/G FRET substrate (Invitrogen, Carlsbad, CA) was added to each well using Bioraptr Flying Reagent Dispenser (FRD, Aurora Discovery, San Diego, CA). The plates were incubated at room temperature for 2 h, then fluorescence intensities were measured using an Envision plate reader (PerkinElmer, Shelton, CT) at Excitation 405nm, Emission 460nm and 530nm. The % activity was determined from the ratio of 460nm/530nm. For cell viability readout that measures cytotoxicity, 4 uL /well of CellTiter-Glo reagent was added into the assay plates using Bioraptr FRD. After 30 min incubation at room temperature, the luminescence intensity in the assay plates was measured using a ViewLux (PerkinElmer, Shelton, CT) plate reader.
Potency is the fitted concentration of half-maximal effect.

Question: With `CC1=CCC(O)(C(C)C)CC1` (stereo not given) as the compound, how does the Potency read?
Answer: inactive

Question: Which Potency does the source give for `Oc1ccc(Cc2ccccc2)cc1` here?
Answer: inactive

Question: For `C=C(C)C1CC=C(C)CC1` (stereo not given), which Potency is on record?
Answer: inactive

Question: With `C[C@H]1C[C@H]2[C@@H]3CCC4=CC(=O)C=C[C@]4(C)[C@@]3(F)[C@@H](O)C[C@]2(C)[C@@]1(O)C(=O)COP(=O)(O)O` as the compound, how does the Potency read?
Answer: inactive

Question: With `[O-][n+]1ccccc1SSc1cccc[n+]1[O-]` as the compound, how does the activity change, negative = cytotoxicity read?
Answer: -16.6% [at 18.9 µM]

Question: For `c1ccc2c(c1)ccc1cc3c(ccc4ccccc43)cc12`, which Potency is on record?
Answer: inactive

Question: With `CCC1CCCCC1` as the compound, how does the Potency read?
Answer: inactive

Question: Which Potency does the source give for `C[n+]1ccn(CCO)c1` here?
Answer: inactive

Question: With `OCCNCc1ccccc1` as the compound, how does the Potency read?
Answer: inactive

Question: Which Potency does the source give for `COC(=O)C1=C(C)NC(C)=C(C(=O)OC(C)C)C1c1cccc2nonc12` (stereo not given) here?
Answer: inactive

Question: For `SC1CCCCC1`, which Potency is on record?
Answer: inactive

Question: For `O=C(CS(=O)Cc1ccco1)NC/C=C\COc1cc(CN2CCCCC2)ccn1` (stereo not given), which Potency is on record?
Answer: inactive

Question: With `CN(C)C(C)(C)CO` as the compound, how does the Potency read?
Answer: inactive

Question: For `CCCCCC`, which Potency is on record?
Answer: inactive

Question: For `COc1ccc([C@@H]2Sc3ccccc3NC(=O)[C@@H]2O)cc1`, which Potency is on record?
Answer: inactive

Question: For `CC(C)(O)c1ccccc1CC[C@@H](SCC1(CC(=O)O)CC1)c1cccc(/C=C/c2ccc3ccc(Cl)cc3n2)c1`, which Potency is on record?
Answer: inactive

Question: Which Potency does the source give for `O=C1CCCN1CCO` here?
Answer: inactive

Question: For `CC1=NN(c2ccc(S(=O)(=O)O)cc2)C(=O)C1`, which Potency is on record?
Answer: inactive

Question: Which Potency does the source give for `CCCOC(=O)CCCCC(=O)OCCC` here?
Answer: inactive

Question: With `O=C1CCCc2ccccc21` as the compound, how does the Potency read?
Answer: inactive

Question: Which Potency does the source give for `C=CCON/C(CCC)=C1\C(=O)CC(C)(C)C(C(=O)OC)=C1O` here?
Answer: inactive

Question: With `CCCCCCCCCCCCCCCCCC[N+](C)(C)C` as the compound, how does the Potency read?
Answer: 61.3 µM (active)

Question: With `CC1(C)[C@@H](O)CC[C@]2(C)[C@H]3C(=O)C=C4[C@@H]5C[C@@](C)(C(=O)O)CC[C@]5(C)CC[C@@]4(C)[C@]3(C)CC[C@@H]12` as the compound, how does the Potency read?
Answer: inactive

Question: With `CCCCCCCCCC(C)=O` as the compound, how does the Potency read?
Answer: inactive

Question: With `CC(C)C[C@H]1C(=O)N2CCC[C@H]2[C@]2(O)O[C@](NC(=O)[C@@H]3C=C4c5cccc6[nH]c(Br)c(c56)C[C@H]4N(C)C3)(C(C)C)C(=O)N12` as the compound, how does the Potency read?
Answer: inactive

Question: With `CC(=O)OC[C@H]1O[C@@](COC(C)=O)(O[C@H]2O[C@H](COC(C)=O)[C@@H](OC(C)=O)[C@H](OC(C)=O)[C@H]2OC(C)=O)[C@@H](OC(C)=O)[C@@H]1OC(C)=O` as the compound, how does the Potency read?
Answer: inactive

Question: For `CC(=O)c1cccc([N+](=O)[O-])c1`, which Potency is on record?
Answer: inactive

Question: For `CCCCCCCCCCCCN`, which Potency is on record?
Answer: inactive

Question: For `CCCCCCCCN1CCCC1=O`, which Potency is on record?
Answer: inactive

Question: Which Potency does the source give for `[O-][n+]1ccc(Cl)cc1` here?
Answer: inactive

Question: With `CCC[Si](OC)(OC)OC` as the compound, how does the Potency read?
Answer: inactive

Question: For `CCCCCCCOC(=O)c1ccc(O)cc1`, which Potency is on record?
Answer: inactive

Question: For `Oc1ccc2cc(SSc3ccc4cc(O)ccc4c3)ccc2c1`, which Potency is on record?
Answer: inactive

Question: With `C=C1C[C@H]2[C@@H]3C=C(C)C4=CC(=O)CC[C@]4(C)[C@H]3CC[C@]2(C)[C@@]1(OC(C)=O)C(C)=O` as the compound, how does the Potency read?
Answer: inactive

Question: With `CSc1nc(NC2CC2)nc(NC(C)(C)C)n1` as the compound, how does the Potency read?
Answer: inactive

Question: Which Potency does the source give for `O=S1(=O)OC(c2ccc(O)cc2)(c2ccc(O)cc2)c2ccccc21` here?
Answer: inactive

Question: With `CCOCCOCCOCCO` as the compound, how does the Potency read?
Answer: inactive

Question: For `C1COCO1`, which Potency is on record?
Answer: inactive

Question: Which Potency does the source give for `CCCCCCCCCCCCCCCS(=O)(=O)Oc1ccccc1` here?
Answer: inactive

Question: With `c1ccc(C[P+](c2ccccc2)(c2ccccc2)c2ccccc2)cc1` as the compound, how does the Potency read?
Answer: inactive

Source: PubChem BioAssay (Tox21)
